According to PubChem BioAssay AID1159580 (chemical genetic matrix, 2015):
Among all 5,500 compounds or so, about 2,000 (36%) were called active. Not shown: some 18% with an inconclusive outcome. No stated cut-off is given here; in the data, active means normalized growth mostly below about 0.91 (no sharp cut-off); inconclusive means no clear call, values can overlap the other calls; inactive means mostly above about 0.92. Some of the results follow.

Assay: chemical genetic growth profiling, strain panel (AID 1159580);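 further: tested at 20 µM; growth read once vehicle control cultures reached saturation at 30 °C; 1 = growth at the plate median or of vehicle wells; lower values mean less growth of the strain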
Conditions: growth OD
[1] = S. cerevisiae deletion strains, locus YAL013W, strain DEP1, active compounds read low
[2] = S. cerevisiae deletion strains, locus YBR229C, strain ROT2, active compounds read low
[3] = S. cerevisiae deletion strains, locus YDL101C, strain DUN1, active compounds read low
[4] = S. cerevisiae deletion strains, locus YDL134C, strain PPH21, active compounds read low
[5] = S. cerevisiae deletion strains, locus YDR150W, strain NUM1, active compounds read low
[6] = S. cerevisiae deletion strains, locus YEL061C, strain CIN8, active compounds read low
[7] = S. cerevisiae deletion strains, locus YGR078C, strain PAC10, active compounds read low
[8] = S. cerevisiae deletion strains, locus YHR030C, strain SLT2, active compounds read low
[9] = S. cerevisiae deletion strains, locus YHR087W, strain rtc3, active compounds read low
[10] = S. cerevisiae deletion strains, locus YJL187C, strain SWE1, active compounds read low
[11] = S. cerevisiae deletion strains, locus YJR043C, strain POL32, active compounds read low
[12] = S. cerevisiae deletion strains, locus YJR075W, strain HOC1, active compounds read low
[13] = S. cerevisiae deletion strains, locus YLR039C, strain RIC1, active compounds read low
[14] = S. cerevisiae deletion strains, locus YLR058C, strain SHM2 (second series), active compounds read low
[15] = S. cerevisiae deletion strains, locus YLR085C, strain ARP6, active compounds read low
[16] = S. cerevisiae deletion strains, locus YLR262C, strain YPT6, active compounds read low
[17] = S. cerevisiae deletion strains, locus YML094W, strain GIM5, active compounds read low
[18] = S. cerevisiae deletion strains, locus YMR219W, strain ESC1, active compounds read low
[19] = S. cerevisiae deletion strains, locus YMR263W, strain SAP30, active compounds read low
[20] = S. cerevisiae deletion strains, locus YNL153C, strain GIM3, active compounds read low
[21] = S. cerevisiae deletion strains, locus YNL298W, strain CLA4 (second series), active compounds read low
[22] = S. cerevisiae deletion strains, locus YNL322C, strain KRE1, active compounds read low
[23] = S. cerevisiae deletion strains, locus YNR030W, strain Alg12, active compounds read low
[24] = S. cerevisiae deletion strains, locus YOL006C, strain TOP1, active compounds read low
[25] = S. cerevisiae deletion strains, locus YPL055C, strain LGE1, active compounds read low
[26] = S. cerevisiae deletion strains, locus YPL241C, strain CIN2, active compounds read low
[27] = S. cerevisiae deletion strains, locus YPR135W, strain CTF4, active compounds read low

Measured: normalized growth

O=[N+]([O-])c1ccc(C2N(Cc3ccccc3)CCC3CCCCN32)cc1 (stereo unspecified)
inactive: [1] 1 | [2] 0.998 | [3] 1 | [4] 1.01 | [5] 0.997 | [6] 0.983 | [7] 1.01 | [8] 0.954 | [9] 0.985 | [10] 0.999 | [11] 1.01 | [12] 0.966 | S. cerevisiae deletion strains, locus YKL190W, strain CNB1, active compounds read low 1.01 | [13] 1 | [14] 1.01 | [15] 1.02 | [16] 0.908 | [17] 0.983 | [18] 0.988 | [19] 0.998 | [20] 1.01 | [21] 1.01 | [22] 1.01 | [23] 1.02 | [24] 0.972 | [25] 0.985 | [26] 0.995 | [27] 1.03

COP(=S)(OC)Oc1cc(Cl)c(Cl)cc1Cl
active: [8] 0.127 | S. cerevisiae deletion strains, locus YHR079C, strain IRE1, active compounds read low 0.163 | S. cerevisiae deletion strains, locus YJL095W, strain BCK1, active compounds read low 0.163 | S. cerevisiae deletion strains, locus YJR066W, strain TOR1, active compounds read low 0.08 | S. cerevisiae deletion strains, locus YLR113W, strain HOG1, active compounds read low 0.163 | S. cerevisiae deletion strains, locus YNL183C, strain NPR1, active compounds read low 0.0646 | S. cerevisiae deletion strains, locus YOR231W, strain MKK1, active compounds read low 0.152 | S. cerevisiae deletion strains, locus YPL256C, strain CLN2, active compounds read low 0.151

COc1cc(Cl)c(Cl)cc1Cl
inactive: [1] 0.991 | [2] 1 | [3] 0.997 | [4] 0.997 | [5] 1.01 | [6] 0.992 | [7] 1 | S. cerevisiae deletion strains, locus YGR229C, strain SMI1, active compounds read low 0.997 | [8] 0.94 | [9] 1.01 | [10] 0.999 | [11] 0.974 | [12] 1.03 | [13] 0.986 | [14] 0.994 | [15] 1.06 | [16] 0.96 | [17] 1.03 | [18] 1.01 | [19] 1.01 | S. cerevisiae deletion strains, locus YMR307W, strain GAS1, active compounds read low 1.06 | [20] 0.983 | [21] 0.948 | [22] 1.01 | [23] 0.98 | [24] 0.949 | [25] 1.1 | [26] 1.02 | [27] 0.91 | S. cerevisiae strains, strain wild type, active compounds read low 0.981
